# From PubChem BioAssay (NCATS)
# Unmarked numbers belong to inactive results. Inconclusive results are not listed. Entries that show only a call come without a potency. Active and inactive are the calls of the source. Unless noted, calls come from the whole dose curve; as a rule, active = well fitted curve in the direction sought with a large enough effect; inconclusive = small, poorly fitted or top-dose-only effect, or another doubt; inactive = no such curve, though single readings can be large; an effect the other way counts as inactive or inconclusive.
# Assays:
# [1] = target: Glucocorticoid receptor (Homo sapiens) (UniProt P04150); assay: GR-GFP Redistribution (AID 450;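 active = compounds whose dose series gives a full or clear partial fitted curve of increased nuclear translocation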; note: potency is the fitted concentration of half-maximal effect); details: U2OS GR-GFP nuclear translocation, laser cytometry, 2 h
# Chain of Glucocorticoid receptor (Homo sapiens) (P04150 whole entry, looked up, the tested form may be a part): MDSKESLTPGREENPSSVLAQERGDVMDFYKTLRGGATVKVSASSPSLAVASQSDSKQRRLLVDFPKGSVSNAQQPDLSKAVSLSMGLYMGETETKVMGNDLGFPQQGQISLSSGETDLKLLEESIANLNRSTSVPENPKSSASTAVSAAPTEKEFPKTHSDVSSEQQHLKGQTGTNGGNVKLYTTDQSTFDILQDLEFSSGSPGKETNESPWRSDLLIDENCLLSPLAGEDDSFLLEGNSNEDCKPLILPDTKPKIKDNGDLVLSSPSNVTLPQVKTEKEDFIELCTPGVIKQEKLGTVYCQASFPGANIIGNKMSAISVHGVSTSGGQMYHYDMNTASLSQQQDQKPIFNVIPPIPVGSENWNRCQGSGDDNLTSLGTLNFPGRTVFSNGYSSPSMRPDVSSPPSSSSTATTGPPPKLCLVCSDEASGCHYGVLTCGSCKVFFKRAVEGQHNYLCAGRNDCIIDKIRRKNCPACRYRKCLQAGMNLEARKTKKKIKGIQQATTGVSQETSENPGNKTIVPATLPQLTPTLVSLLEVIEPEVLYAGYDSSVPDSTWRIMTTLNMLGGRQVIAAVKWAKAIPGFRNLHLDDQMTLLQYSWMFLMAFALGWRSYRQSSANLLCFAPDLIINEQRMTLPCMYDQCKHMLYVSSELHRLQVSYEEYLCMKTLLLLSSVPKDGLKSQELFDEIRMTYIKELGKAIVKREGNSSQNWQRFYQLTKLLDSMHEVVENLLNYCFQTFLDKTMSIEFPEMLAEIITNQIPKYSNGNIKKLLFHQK
# [2] = target: Mitogen-activated protein kinase 10 (Mus musculus) (UniProt Q61831); assay: JNK3 AlphaScreen Assay (AID 530; active = well fitted curve in either direction with a large enough effect, not every such curve was filed as active;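 note: kinase came from lysate of stimulated human HepG2 cells; signal reports phosphorylation of biotinylated GST-cJun 1-79 at Ser73 with 10 µM ATP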); details: JNK3 lysate, c-Jun phosphorylation; series mostly up to 57.1 µM
# Procedure, shortened: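 Compound titrations were preincubated 15 minutes at room temperature with substrate, antibody and pre-activated JNK3-containing HepG2 lysate. Reactions were started with 10 uM ATP and stopped with EDTA-containing bead buffer for AlphaScreen detection.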
# [3] = target: Cytochrome P450 3A4 (Homo sapiens) (UniProt P08684); assay: qHTS Assay for Activators of Cytochrome P450 3A4 (AID 885); details: recombinant CYP3A4, Luciferin-PPXE luminescence, 60 min; series mostly up to 57.1 µM; note: nearly all actives have a fitted effect of over 65% in size
# Chain of Cytochrome P450 3A4 (Homo sapiens) (P08684 whole entry, looked up): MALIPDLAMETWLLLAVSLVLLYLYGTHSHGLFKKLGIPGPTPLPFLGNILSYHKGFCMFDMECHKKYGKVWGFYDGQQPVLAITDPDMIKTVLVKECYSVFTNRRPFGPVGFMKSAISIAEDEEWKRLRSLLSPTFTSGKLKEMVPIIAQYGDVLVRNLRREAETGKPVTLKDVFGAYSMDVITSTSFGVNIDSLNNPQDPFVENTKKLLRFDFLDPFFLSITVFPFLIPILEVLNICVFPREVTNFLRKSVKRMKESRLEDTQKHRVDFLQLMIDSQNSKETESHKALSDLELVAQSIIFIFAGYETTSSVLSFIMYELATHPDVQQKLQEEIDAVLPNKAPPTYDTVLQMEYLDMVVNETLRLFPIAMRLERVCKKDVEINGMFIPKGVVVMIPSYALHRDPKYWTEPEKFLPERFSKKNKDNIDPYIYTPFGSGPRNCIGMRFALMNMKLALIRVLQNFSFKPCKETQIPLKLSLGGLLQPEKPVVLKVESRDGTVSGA
# Procedure, shortened: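 Quantitative HTS format: compounds preincubated with 20nM human CYP3A4 and Luciferin-PPXE substrate at KM, reaction started by NADPH regeneration, stopped after 60 min, luciferase luminescence read 20 min later.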
# [4] = target: Ubiquitin carboxyl-terminal hydrolase 1 (Homo sapiens) (UniProt O94782); assay: Inhibitors of USP1/UAF1: Pilot qHTS (AID 504865); details: purified USP1/UAF1, Ub-rhodamine cleavage fluorescence; series mostly up to 114 µM;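 note: rhodamine fluorescence freed from ubiquitin-rhodamine substrate followed over time; top concentration of the series differs between compounds; nearly all actives have a fitted effect of over 35% in size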
# Chain of Ubiquitin carboxyl-terminal hydrolase 1 (Homo sapiens) (O94782 whole entry, looked up): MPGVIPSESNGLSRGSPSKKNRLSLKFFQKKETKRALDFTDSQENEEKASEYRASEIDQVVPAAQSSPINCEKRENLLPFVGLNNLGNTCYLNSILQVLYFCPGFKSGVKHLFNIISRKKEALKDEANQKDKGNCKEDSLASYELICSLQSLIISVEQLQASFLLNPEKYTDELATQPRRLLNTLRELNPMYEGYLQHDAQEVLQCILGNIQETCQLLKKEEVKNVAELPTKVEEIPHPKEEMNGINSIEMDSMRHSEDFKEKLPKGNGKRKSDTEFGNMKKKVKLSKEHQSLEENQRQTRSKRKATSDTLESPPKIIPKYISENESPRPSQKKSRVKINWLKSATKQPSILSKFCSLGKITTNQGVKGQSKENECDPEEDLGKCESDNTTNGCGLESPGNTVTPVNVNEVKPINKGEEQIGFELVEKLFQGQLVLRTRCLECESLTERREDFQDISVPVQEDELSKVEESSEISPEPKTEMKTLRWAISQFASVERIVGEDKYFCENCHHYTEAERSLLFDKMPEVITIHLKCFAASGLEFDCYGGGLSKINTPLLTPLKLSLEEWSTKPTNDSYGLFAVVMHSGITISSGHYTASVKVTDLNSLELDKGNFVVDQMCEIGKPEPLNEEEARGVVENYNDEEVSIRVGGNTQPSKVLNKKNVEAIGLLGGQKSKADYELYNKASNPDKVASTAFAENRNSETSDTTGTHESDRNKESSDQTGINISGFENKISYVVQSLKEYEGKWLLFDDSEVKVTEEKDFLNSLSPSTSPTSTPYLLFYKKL
# Procedure, shortened: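 In 50mM HEPES pH 7.8 containing 0.5mM EDTA, 1mM TCEP, 0.1 mg/ml BSA and 0.01% Tween-20, 1nM USP1/UAF1 is exposed to compound for 15 min, then Ub-Rho (150nM final) is added and fluorescence is read over time.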
# [5] = target: DNA dC->dU-editing enzyme APOBEC-3G (Homo sapiens) (UniProt Q9HC16); assay: qHTS for inhibitors of Vif-A3G interactions: Validation (AID 588379); details: Vif-A3G protein interaction assay; series mostly up to 46.1 µM
# Chain of DNA dC->dU-editing enzyme APOBEC-3G (Homo sapiens) (Q9HC16 whole entry, looked up): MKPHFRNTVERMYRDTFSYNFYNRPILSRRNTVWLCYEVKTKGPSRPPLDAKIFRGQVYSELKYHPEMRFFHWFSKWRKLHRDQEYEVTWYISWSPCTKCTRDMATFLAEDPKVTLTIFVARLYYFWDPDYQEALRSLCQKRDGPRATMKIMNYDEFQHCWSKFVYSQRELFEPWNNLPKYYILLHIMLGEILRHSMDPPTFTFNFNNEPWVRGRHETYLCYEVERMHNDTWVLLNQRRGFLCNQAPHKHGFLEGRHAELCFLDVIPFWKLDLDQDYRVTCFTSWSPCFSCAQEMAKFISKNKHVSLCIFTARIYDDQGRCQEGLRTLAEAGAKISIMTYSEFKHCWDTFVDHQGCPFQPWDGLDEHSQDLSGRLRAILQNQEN
# Procedure, shortened: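 HeLa cells stably expressing Vif and A3G-eYFP, 700 cells/well, incubated overnight at 37 deg C, then exposed to compound overnight at 37 deg C. Inhibition of Vif-mediated degradation read as increased yellow fluorescence (Ex 488/Em 500-530) by laser-scanning cytometry.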
# [6] = tested on: Zika virus NS2B-NS3 protease; assay: Primary screen GU AMC qHTS for Zika virus inhibitors (AID 1347154); details: Zika NS2B-NS3 unlinked protease, AMC fluorogenic substrate; series mostly up to 54.1 µM; note: nearly all actives have a fitted effect of over 70% in size
# Procedure, shortened: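 Fluorogenic AMC-substrate cleavage by noncovalent NS2B-NS3 protease complex (25 nM, pH 8.0 Tris buffer with Tween 20) followed for 15 minutes at room temperature (~20% conversion). Percent inhibition from ex340/em450 signal change, fitted by 4-parameter Hill equation.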
# [7] = Primary qHTS for small molecule stabilizers of the endoplasmic reticulum resident proteome: Secreted ER Calcium Modulated Protein (SERCaMP) assay (AID 1508630); details: SH-SY5Y GLuc-SERCaMP (Gaussia luciferase released on ER calcium loss) secretion, thapsigargin, luminescence; series mostly up to 38.4 µM
# Procedure, shortened: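 GLuc-SERCaMP-expressing SH-SY5Y cells, pretreated 16 h with compound, are challenged with thapsigargin to empty ER calcium stores; after 4 h, coelenterazine is added directly to the medium and luminescence is imaged.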
# [8] = target: Glucocorticoid receptor (Homo sapiens) (UniProt P04150); assay: GR-EFC Redistribution (AID 451; calls by dose curve; note: potency is the fitted concentration of half-maximal effect); details: CHO-K1 GR-EFC translocation, beta-gal luminescence, 2 h
# Procedure, shortened: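 Translocation of GR-ED fusion to nuclear EA restores b-gal, read by luminescence after 1 h room-temperature detection. Engineered CHO-K1 biosensor cells, 1,000/well, exposed 2 h at 37 C to titrations up to 46 uM final.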
# [9] = target: 3',5'-cyclic-AMP phosphodiesterase 4B (Homo sapiens) (UniProt Q07343); assay: qHTS Assay for Inhibitors of PDE-IV (AID 607; active = well fitted activation curve with a large enough effect in the main read-out, with a control signal flat, not every such curve was filed as active); details: HEK293 ACTOne CNG channel cells, membrane potential fluorescence; series mostly up to 22.9 µM
# Chain of 3',5'-cyclic-AMP phosphodiesterase 4B (Homo sapiens) (Q07343 whole entry, looked up): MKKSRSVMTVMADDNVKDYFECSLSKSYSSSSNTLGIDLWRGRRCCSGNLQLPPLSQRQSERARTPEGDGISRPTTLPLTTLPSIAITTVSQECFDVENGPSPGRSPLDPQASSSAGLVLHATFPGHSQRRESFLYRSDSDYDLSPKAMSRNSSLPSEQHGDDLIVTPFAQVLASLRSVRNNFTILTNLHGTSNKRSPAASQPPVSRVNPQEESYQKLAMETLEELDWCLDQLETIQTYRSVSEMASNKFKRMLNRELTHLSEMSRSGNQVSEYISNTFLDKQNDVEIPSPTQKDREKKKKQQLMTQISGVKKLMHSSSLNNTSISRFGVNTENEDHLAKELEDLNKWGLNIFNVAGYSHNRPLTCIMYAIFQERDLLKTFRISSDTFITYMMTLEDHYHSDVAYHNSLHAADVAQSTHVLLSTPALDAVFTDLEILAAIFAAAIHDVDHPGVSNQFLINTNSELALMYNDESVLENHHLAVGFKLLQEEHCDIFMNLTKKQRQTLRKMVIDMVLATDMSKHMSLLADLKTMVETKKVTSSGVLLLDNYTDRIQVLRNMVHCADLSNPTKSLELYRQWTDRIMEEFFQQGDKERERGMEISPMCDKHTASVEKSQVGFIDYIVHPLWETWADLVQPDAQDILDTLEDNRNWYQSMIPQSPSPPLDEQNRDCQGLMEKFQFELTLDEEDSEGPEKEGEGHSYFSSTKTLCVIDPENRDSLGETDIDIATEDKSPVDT
# Procedure, shortened: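 Live HEK293 cells with a modified cyclic nucleotide-gated (CNG) channel report intracellular cAMP via membrane-potential dye fluorescence (ex 535/em 590 nm). Endogenous PDE-IV was targeted. Compounds were tested at up to 22.9 uM final; RO 20-1724 100 uM served as control.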
# [10] = target: Cytochrome P450 2C9 (Homo sapiens) (UniProt P11712); assay: qHTS Assay for Inhibitors and Substrates of Cytochrome P450 2C9 (AID 883); details: recombinant CYP2C9, luciferin-H luminescence, 60 min; series mostly up to 57.1 µM; note: nearly all actives have a fitted effect of over 60% in size; note: potency is the fitted concentration of half-maximal effect
# Chain of Cytochrome P450 2C9 (Homo sapiens) (P11712 whole entry, looked up): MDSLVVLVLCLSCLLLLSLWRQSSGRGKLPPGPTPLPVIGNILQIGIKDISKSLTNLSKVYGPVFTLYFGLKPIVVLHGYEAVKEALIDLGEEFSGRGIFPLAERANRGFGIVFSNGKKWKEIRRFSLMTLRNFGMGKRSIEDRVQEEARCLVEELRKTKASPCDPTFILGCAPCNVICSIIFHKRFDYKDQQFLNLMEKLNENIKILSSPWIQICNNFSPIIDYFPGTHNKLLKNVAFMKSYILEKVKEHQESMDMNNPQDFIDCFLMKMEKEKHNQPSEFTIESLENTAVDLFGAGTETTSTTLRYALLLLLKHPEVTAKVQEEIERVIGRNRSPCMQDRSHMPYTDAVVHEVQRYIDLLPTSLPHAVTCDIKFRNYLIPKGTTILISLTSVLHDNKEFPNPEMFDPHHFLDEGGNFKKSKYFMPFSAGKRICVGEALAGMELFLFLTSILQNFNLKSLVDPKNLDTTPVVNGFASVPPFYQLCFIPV
# Procedure, shortened: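 Luminescent read-out of deoxyluciferin hydroxylation, normalized to 57uM sulphaphenazole (AC100). Reaction: 10nM enzyme, 100uM Luciferin-H (equal to KM), 25mM KPO4, 10 min compound preincubation, then 60 min with NADPH regeneration, both at 37C.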
# [11] = target: Cytochrome P450 3A4 (Homo sapiens) (UniProt P08684); assay: qHTS Assay for Inhibitors and Substrates of Cytochrome P450 3A4 (AID 884); details: recombinant CYP3A4, Luciferin-PPXE luminescence; series mostly up to 57.1 µM; note: potency is the fitted concentration of half-maximal effect; nearly all actives have a fitted effect of over 50% in size
# Procedure, shortened: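 20 nM human CYP3A4 with 25 uM Luciferin-PPXE (at KM) in 200 mM KPO4, preincubated 10 min with compound; NADPH regeneration started a 60 min RT reaction. Luciferin detected by luminescence, normalized to 57 uM ketoconazole as full inhibition.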
# [12] = target: Cytochrome P450 2D6 (Homo sapiens) (UniProt P10635); assay: qHTS Assay for Inhibitors and Substrates of Cytochrome P450 2D6 (AID 891); details: recombinant CYP2D6, luciferin-ME EGE luminescence; series mostly up to 57.1 µM; note: potency is the fitted concentration of half-maximal effect; nearly all actives have a fitted effect of over 60% in size
# Chain of Cytochrome P450 2D6 (Homo sapiens) (P10635 whole entry, looked up): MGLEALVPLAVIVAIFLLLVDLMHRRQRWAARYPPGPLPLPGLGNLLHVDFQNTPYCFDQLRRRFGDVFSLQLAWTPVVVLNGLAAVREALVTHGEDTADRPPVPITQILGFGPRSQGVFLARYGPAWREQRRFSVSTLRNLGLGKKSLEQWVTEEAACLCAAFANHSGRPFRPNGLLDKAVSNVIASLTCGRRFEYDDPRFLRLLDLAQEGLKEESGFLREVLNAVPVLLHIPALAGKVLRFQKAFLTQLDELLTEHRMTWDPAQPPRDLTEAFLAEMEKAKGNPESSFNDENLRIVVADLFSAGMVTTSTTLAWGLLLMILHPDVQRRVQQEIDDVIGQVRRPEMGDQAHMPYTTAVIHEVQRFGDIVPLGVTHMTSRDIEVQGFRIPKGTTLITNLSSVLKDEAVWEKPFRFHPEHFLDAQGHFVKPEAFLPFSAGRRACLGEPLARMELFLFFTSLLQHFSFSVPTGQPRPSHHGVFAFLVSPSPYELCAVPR
# Procedure, shortened: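 Human CYP2D6 (5 nM) with 30 uM Luciferin-ME EGE (at Km) in 100 mM KPO4, compound preincubated 10 min, then NADPH regeneration system for 60 min at room temperature. Luciferin read by luminescence; normalized to 1.43 uM quinidine.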
# [13] = target: Cytochrome P450 2C19 (Homo sapiens) (UniProt P33261); assay: qHTS Assay for Inhibitors and Substrates of Cytochrome P450 2C19 (AID 899); details: recombinant CYP2C19, luciferin-H EGE luminescence; series mostly up to 57.1 µM; note: potency is the fitted concentration of half-maximal effect; nearly all actives have a fitted effect of over 60% in size
# Chain of Cytochrome P450 2C19 (Homo sapiens) (P33261 whole entry, looked up): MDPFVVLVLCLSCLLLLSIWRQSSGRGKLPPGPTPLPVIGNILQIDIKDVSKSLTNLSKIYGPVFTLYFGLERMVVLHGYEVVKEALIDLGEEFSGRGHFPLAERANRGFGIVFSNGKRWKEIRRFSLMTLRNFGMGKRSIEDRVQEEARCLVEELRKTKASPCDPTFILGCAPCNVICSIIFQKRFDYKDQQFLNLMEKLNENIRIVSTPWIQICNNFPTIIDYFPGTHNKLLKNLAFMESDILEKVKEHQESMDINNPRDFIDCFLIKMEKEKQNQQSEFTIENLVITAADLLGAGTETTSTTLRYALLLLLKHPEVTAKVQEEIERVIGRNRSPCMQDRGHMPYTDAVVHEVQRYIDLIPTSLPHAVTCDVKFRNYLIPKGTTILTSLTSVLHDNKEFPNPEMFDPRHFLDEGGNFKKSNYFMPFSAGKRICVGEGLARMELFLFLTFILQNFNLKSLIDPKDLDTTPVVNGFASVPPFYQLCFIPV
# Procedure, shortened: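 Luminescence readout of luciferin formed from 10uM Luciferin-H EGE (KM level) by 5 nM CYP2C19 in 50mM KPO4. 60 min NADPH-driven reaction at 37C after 10 min compound preincubation; data scaled to 57uM ketoconazole inhibition.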
# [14] = qHTS for Inhibitors of the vitamin D receptor (VDR): Hit Validation using a Texas Red Assay (AID 602201); details: VDR coregulator binding, Texas Red fluorescence polarization; agonist-bound VDR ligand-binding domain; note: potency is the fitted concentration of half-maximal effect
# Procedure, shortened: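 After a 2-hour room-temperature incubation, polarization of Texas-Red emission was read (Ex 595 nm/Em 615 nm). Final mix contained 7 nM Texas Red, 1.5 uM VDR-LBD and LG19078.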
Structure (SMILES),Potency [1],Potency [2],Potency [3],Potency [4],Potency [5],Potency [6],Potency [7],Potency [8],Potency [9],Potency [10],Potency [11],Potency [12],Potency [13],Potency [14]
CNC(=O)[C@H]1O[C@H](n2cnc3c(NCc4cccc(I)c4)ncnc32)[C@@H](O)[C@@H]1O,> 46 µM,inactive,inactive,inactive,inactive,inactive,inactive,,,,,,,
Cc1noc(NS(=O)(=O)c2cccc3c(N(C)C)cccc23)c1C,> 46 µM,inactive,inactive,,inactive,inactive,inactive,> 46 µM,inactive,631 nM (active),,,,
CC(C)(C)Cn1nc(-c2ccc(Cl)cc2)c2c(N)ncnc21,> 46 µM,,,inactive,inactive,inactive,inactive,> 46 µM,,,,,,
CCS(=O)(=O)N1CCC[C@H]2CN3CCc4cc(OC)ccc4[C@@H]3C[C@@H]21,> 46 µM,inactive,inactive,inactive,inactive,inactive,inactive,> 46 µM,,inactive,5.01 µM (active),,,
Cc1c(-c2ccc(Cl)cc2)noc1C1CCN(CCc2ccccc2)CC1,> 46 µM,,,,inactive,inactive,inactive,> 46 µM,inactive,,,,,
COc1ccc(-c2ccc(=N)n(CCCC(=O)O)n2)cc1,> 46 µM,inactive,,inactive,inactive,inactive,inactive,> 46 µM,,3160 nM (active),,3.98 µM (active),158 nM (active),
CCOC(=O)C1=C(C)NC(c2ccccc2)=C(C(=O)OCc2ccc([N+](=O)[O-])cc2)[C@@H]1C#Cc1ccccc1,> 46 µM,inactive,,,inactive,inactive,inactive,> 46 µM,inactive,,,,,
O=C1c2ccccc2CC[C@H]1CNCCc1ccc(O)cc1,> 46 µM,,inactive,,inactive,inactive,inactive,> 46 µM,inactive,,,0.398 µM (active),,25.1 µM (active)
COc1cc2c(cc1OC)C(c1ccc(N)cc1)=NNC(=O)C2,> 46 µM,inactive,inactive,,inactive,inactive,inactive,> 46 µM,inactive,,,,,
